Reference: PubChem BioAssay (NCI)
The panel holds about 83,000 compounds, 20% with a hit somewhere; the sample as a whole holds those more often.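 Single-concentration screen, 48 h exposure, 96-well plates. Endpoint: percent growth. Below 10 = active.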 Calls of active or inactive are those of the source.

Test system: MDA-MB-435 melanoma
Test: NCI-60 one-dose screen, 48 h (100 = growth as untreated, 0 = no growth, -100 = all killed)
Settings: 10 µM unless noted

| SMILES | growth |
| --- | --- |
| COc1cc([N+](=O)[O-])c2ncccc2c1O | 51.8% (inactive) |
| Brc1ccc(-c2[nH]ncc2-c2c[nH]c3ccccc23)cc1 | 92.7% (inactive) |
| COc1ccc(C2C(C#N)=C(N)Oc3c2ccc2ccccc32)cc1 (stereo not drawn) | -49.8% (active) |
| CNc1ccc(Br)c2c1C(=O)c1ccccc1C2=O | 108% (inactive) |
| c1cc2[nH]ncc2cc1-c1nc2ccc3[nH]ncc3c2c2c1CCC2 | -7.86% (active) |
| O=C(Nc1ccncc1)C(=O)c1cn(S(=O)(=O)c2ccccc2F)c2ccccc12 | 3.81% (active) |
| O=C1/C(=C/c2ccc([N+](=O)[O-])cc2)CN(C(=O)CCN2CCC(=NO)CC2)C/C1=C\c1ccc([N+](=O)[O-])cc1 | -52.1% (active) |
| O=C(O)COc1ccc(-c2cssc2=S)cc1 | 102% (inactive) |
| N=C(N)c1ccc(-c2ccc(-c3ccc4ccccc4c3)s2)cc1 | 36.6% (inactive) |
| CC(=O)OC[C@]12CC[C@H]3[C@@H](C[C@H]4O[C@]45CC=CC(=O)[C@]35C)[C@]1(O)CC[C@@]2(O)[C@@](C)(O)C1CC(C)=C(C)C(=O)O1 (stereo partly drawn) | -77.4% (active) |
| Cc1ccc(-c2cc3nc(-c4ccccc4)nc(C(Cl)Cl)n3n2)cc1 | -68.3% (active) |
| CCN(CC)c1ccc(N=O)cc1 | 66.9% (inactive) |
| Oc1ccccc1/C=N/NC(=S)NC1CC2C=CC1C2 (stereo not drawn) | 11.9% (inactive) |
| CCCCCCCCCCCC(=O)NCCC[N+](C)(C)CC(=O)[O-] | 88.7% (inactive) |
| Cc1ccc(C(=O)C2=Cc3cc4ccccc4n3Cc3cnnn32)cc1 | 71.7% (inactive) |
| O=[N+]([O-])c1cccc(-c2nc3sccn3c2-c2ccnc(NCCCNS(=O)(=O)c3ccc(Cl)cc3)n2)c1 | 33.4% (inactive) |
| CCCCCCCCCCCCNC(=O)[C@H]1CSC(c2cc(Br)cs2)N1 (stereo partly drawn) | -90.3% (active) |
| NC(=O)CCCN1C/C(=C\c2ccccc2)C(=O)c2ccccc21 | 101% (inactive) |
| CCCCCCCCC(C)OC(=O)c1nn(C(C)=O)c2ccccc12 (stereo not drawn) | 101% (inactive) |
| O=C(CSC1CCc2ccccc21)N/N=C/c1ccccc1O (stereo not drawn) | 71.7% (inactive) |

| SMILES | growth |
| --- | --- |
| C=C1c2nc3ccccc3n2C=C(c2ccc(Cl)cc2)N1Cc1ccccc1 | 98.1% (inactive) |
| COc1ccc2[nH]c(C(=O)OCc3ccc4c(Cl)cc(Cl)c(O)c4n3)cc2c1 | -85% (active) |
| C=C[C@@H]1C[C@@H]2Cc3cc(F)ccc3N1O2 | 98.7% (inactive) |
| C=CCSc1n[nH]c(-c2cccs2)n1 | 106% (inactive) |
| NC(=N\N=C/c1ccc(O)cc1)/C(N)=N\N=C/c1ccc(O)cc1 | 44.7% (inactive) |
| C=C[C@@H]1C[C@H](O)Cc2cc(F)ccc2N1 | 93.8% (inactive) |
| COc1ccc(-c2cnoc2-c2ccc(OC)cc2O)cc1 | -29.4% (active) |
| CN(C)c1oc(C2OC2c2ccccc2)nc1C#N (stereo not drawn) | 101% (inactive) |
| ClC(Cl)c1nc(-c2cccnc2)n2nc(-c3ccccc3)cc2n1 | 0.991% (active) |
| COc1cc(-c2nn(-c3cccc(NC(=O)Nc4cccc(C(F)(F)F)c4)c3)cc2-c2ccncc2)ccc1Cl | -50% (active) |
| CCN(CC)CCOc1ccc(/C(=C(/C)c2ccccc2)c2ccc(OC(C)=O)cc2)cc1 | 94.8% (inactive) |
| O=C(/C=C/c1cc(-c2ccc3c(c2)OCO3)n[nH]1)c1ccc2c(c1)OCO2 | 99.7% (inactive) |
| S=C(S)NCCc1c[nH]c2ccccc12 | 103% (inactive) |
| c1ccc(Nc2nc(Nc3ccccc3)nc(Nc3ccccc3)n2)cc1 | 89.7% (inactive) |
| C=C1CCC2C3(C)COC(c4c(OC)cccc4OC)OC3CCC2(C)C1C/C=C1/C(=O)OCC1O (stereo not drawn) | 19.4% (inactive) |
| Cc1cc(N/N=C/c2nc(-c3ccccc3)oc2C)c2cc(Cl)ccc2n1 | -95.6% (active) |
| Nc1cccc(-c2nc3sccn3c2-c2ccnc(NCCCNS(=O)(=O)c3cccc4ccccc34)n2)c1 | 23.2% (inactive) |
| CCOC(=O)c1c(NS(=O)(=O)c2ccc(C)cc2)sc2c1CCC1(C2)OCCO1 | 101% (inactive) |
| COc1ccc(Nc2ncccc2C(=O)NCc2cn(Cc3cccc(Oc4ccccc4)c3)nn2)cc1 | -16.3% (active) |

Test system: SW-620 colon
Test: as above
Settings: 10 µM unless noted

| SMILES | growth |
| --- | --- |
| COc1cc([N+](=O)[O-])c2ncccc2c1O | 58.6% (inactive) |
| Brc1ccc(-c2[nH]ncc2-c2c[nH]c3ccccc23)cc1 | 96.2% (inactive) |
| COc1ccc(C2C(C#N)=C(N)Oc3c2ccc2ccccc32)cc1 (stereo not drawn) | 19% (inactive) |
| CNc1ccc(Br)c2c1C(=O)c1ccccc1C2=O | 107% (inactive) |
| c1cc2[nH]ncc2cc1-c1nc2ccc3[nH]ncc3c2c2c1CCC2 | 12.6% (inactive) |
| O=C(Nc1ccncc1)C(=O)c1cn(S(=O)(=O)c2ccccc2F)c2ccccc12 | 15.6% (inactive) |
| O=C1/C(=C/c2ccc([N+](=O)[O-])cc2)CN(C(=O)CCN2CCC(=NO)CC2)C/C1=C\c1ccc([N+](=O)[O-])cc1 | -53.2% (active) |
| O=C(O)COc1ccc(-c2cssc2=S)cc1 | 107% (inactive) |
| N=C(N)c1ccc(-c2ccc(-c3ccc4ccccc4c3)s2)cc1 | 19.3% (inactive) |
| CC(=O)OC[C@]12CC[C@H]3[C@@H](C[C@H]4O[C@]45CC=CC(=O)[C@]35C)[C@]1(O)CC[C@@]2(O)[C@@](C)(O)C1CC(C)=C(C)C(=O)O1 (stereo partly drawn) | -32.1% (active) |
| Cc1ccc(-c2cc3nc(-c4ccccc4)nc(C(Cl)Cl)n3n2)cc1 | -48.2% (active) |
| CCN(CC)c1ccc(N=O)cc1 | -61.1% (active) |
| Oc1ccccc1/C=N/NC(=S)NC1CC2C=CC1C2 (stereo not drawn) | 45.5% (inactive) |
| CCCCCCCCCCCC(=O)NCCC[N+](C)(C)CC(=O)[O-] | 109% (inactive) |
| Cc1ccc(C(=O)C2=Cc3cc4ccccc4n3Cc3cnnn32)cc1 | 105% (inactive) |
| O=[N+]([O-])c1cccc(-c2nc3sccn3c2-c2ccnc(NCCCNS(=O)(=O)c3ccc(Cl)cc3)n2)c1 | 90.1% (inactive) |
| CCCCCCCCCCCCNC(=O)[C@H]1CSC(c2cc(Br)cs2)N1 (stereo partly drawn) | -34.2% (active) |
| NC(=O)CCCN1C/C(=C\c2ccccc2)C(=O)c2ccccc21 | 97.6% (inactive) |
| CCCCCCCCC(C)OC(=O)c1nn(C(C)=O)c2ccccc12 (stereo not drawn) | 103% (inactive) |
| O=C(CSC1CCc2ccccc21)N/N=C/c1ccccc1O (stereo not drawn) | 52.9% (inactive) |

| SMILES | growth |
| --- | --- |
| C=C1c2nc3ccccc3n2C=C(c2ccc(Cl)cc2)N1Cc1ccccc1 | 86.9% (inactive) |
| COc1ccc2[nH]c(C(=O)OCc3ccc4c(Cl)cc(Cl)c(O)c4n3)cc2c1 | -68.2% (active) |
| C=C[C@@H]1C[C@@H]2Cc3cc(F)ccc3N1O2 | 112% (inactive) |
| C=CCSc1n[nH]c(-c2cccs2)n1 | 102% (inactive) |
| NC(=N\N=C/c1ccc(O)cc1)/C(N)=N\N=C/c1ccc(O)cc1 | 40.8% (inactive) |
| C=C[C@@H]1C[C@H](O)Cc2cc(F)ccc2N1 | 98.7% (inactive) |
| COc1ccc(-c2cnoc2-c2ccc(OC)cc2O)cc1 | 11% (inactive) |
| CN(C)c1oc(C2OC2c2ccccc2)nc1C#N (stereo not drawn) | 94.3% (inactive) |
| ClC(Cl)c1nc(-c2cccnc2)n2nc(-c3ccccc3)cc2n1 | 0.424% (active) |
| COc1cc(-c2nn(-c3cccc(NC(=O)Nc4cccc(C(F)(F)F)c4)c3)cc2-c2ccncc2)ccc1Cl | 8.92% (active) |
| CCN(CC)CCOc1ccc(/C(=C(/C)c2ccccc2)c2ccc(OC(C)=O)cc2)cc1 | 95.5% (inactive) |
| O=C(/C=C/c1cc(-c2ccc3c(c2)OCO3)n[nH]1)c1ccc2c(c1)OCO2 | 93.8% (inactive) |
| S=C(S)NCCc1c[nH]c2ccccc12 | 101% (inactive) |
| c1ccc(Nc2nc(Nc3ccccc3)nc(Nc3ccccc3)n2)cc1 | 88.9% (inactive) |
| C=C1CCC2C3(C)COC(c4c(OC)cccc4OC)OC3CCC2(C)C1C/C=C1/C(=O)OCC1O (stereo not drawn) | 16.2% (inactive) |
| Cc1cc(N/N=C/c2nc(-c3ccccc3)oc2C)c2cc(Cl)ccc2n1 | -73.3% (active) |
| Nc1cccc(-c2nc3sccn3c2-c2ccnc(NCCCNS(=O)(=O)c3cccc4ccccc34)n2)c1 | 68.2% (inactive) |
| CCOC(=O)c1c(NS(=O)(=O)c2ccc(C)cc2)sc2c1CCC1(C2)OCCO1 | 90.7% (inactive) |
| COc1ccc(Nc2ncccc2C(=O)NCc2cn(Cc3cccc(Oc4ccccc4)c3)nn2)cc1 | 24.6% (inactive) |
